Rac1 mut GTP: human Rac1 activated mutant GTP binding change; percent activity (GTP binding), % at 10 µM; GST-Rac1 activated beads, fluorescent GTP binding, flow cytometry; actives lie on both sides; 100% means binding = to untreated wells; AID 764; P63000; 190,000 compounds, 0.11% hits;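 active = GTP binding at least 20 percentage points away from the 100% baseline, in either direction, so actives lie on both sides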
Rab2 wt GTP: changes GTP binding to wildtype dog Rab2A, up or down | P61105 | GST-Rab2 wt beads, Bodipy-GTP binding, flow cytometry | GTP binding activity, % at 10 µM | 190,000 compounds, 0.19% hits | AID 760;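 active = GTP binding activity at least 20 points away from 100%, either lowered or raised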;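 note: 0% = beads with excess unlabeled GTP and 100% = no-compound control corrected for plate trend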
Rab7 wt GTP bind: modulators of GTP binding to dog Rab7 wildtype GTPase; GST-Rab7 beads, fluorescent GTP binding, flow cytometry; actives lie on both sides; untreated = 100%, excess cold GTP = 0%; GTP binding activity (percent of control), % at 10 µM; 190,000 compounds, 0.055% hits;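 active = fluorescent GTP binding to Rab7 beads changed by at least 20 points from the 100% baseline, either direction, mostly lower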;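 note: median green fluorescence of bound Bodipy-FL-GTP per Rab7 bead population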
Rac1 wt modul: alters GTP binding to wildtype human Rac1. P63000. GST-Rac1 beads, fluorescent GTP binding, flow cytometry; actives lie on both sides; 0 = cold GTP competed, 100 = untreated. GTP binding activity (% of control), % at 10 µM. 190,000 compounds, 0.27% hits. AID 757;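 active = GTP binding activity at least 20 points away from the 100% control level, either lower or higher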
Cdc42 wt: changes GTP binding to wildtype human Cdc42; GST-Cdc42 beads, Bodipy-GTP binding, flow cytometry; actives lie on both sides; percent activity (GTP binding), % at 10 µM; 190,000 compounds, 0.2% hits;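 active = percent activity GTP binding at least 20 points away from the 100% baseline, either down as inhibitor or up as activator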;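 note: median bead fluorescence of bound Bodipy-FL-GTP at 100 nM; 0% = excess unlabeled GTP control and 100% = no compound control; below 100% means less GTP binding so inhibitor and above means activator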
Target sequence (P60953 whole entry, looked up): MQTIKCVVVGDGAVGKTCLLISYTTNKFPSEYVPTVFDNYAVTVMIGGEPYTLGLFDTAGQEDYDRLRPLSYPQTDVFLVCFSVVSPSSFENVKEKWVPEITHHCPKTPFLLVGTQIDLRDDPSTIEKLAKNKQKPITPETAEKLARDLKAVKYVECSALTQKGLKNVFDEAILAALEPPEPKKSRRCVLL
HRas wt GTP bind: changes GTP binding to wildtype human HRas. AID 759. GST-Ras wt beads, Bodipy-FL-GTP binding, flow cytometry; actives lie on both sides. GTP binding activity, % at 10 µM. 190,000 compounds, 0.14% hits;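 active = GTP binding activity at least 20% away from the 100% baseline, either lowered as inhibitor or raised as activator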;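 note: 0% = unlabeled GTP competition control and 100% = no-compound control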
Target sequence (P01112 whole entry, looked up): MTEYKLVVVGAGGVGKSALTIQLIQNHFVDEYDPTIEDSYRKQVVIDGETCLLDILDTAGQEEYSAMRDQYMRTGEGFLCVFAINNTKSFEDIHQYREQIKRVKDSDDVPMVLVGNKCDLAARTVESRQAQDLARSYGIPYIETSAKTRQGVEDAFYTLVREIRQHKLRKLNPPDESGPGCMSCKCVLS
The depositor's hits bear a star; [ ] = remark or other dose. The list is not random: actives were taken first. Their share in the collection is about 0.38%.

SMILES	Rac1 mut GTP	Rab2 wt GTP	Rab7 wt GTP bind	Rac1 wt modul	Cdc42 wt	HRas wt GTP bind
Nc1nonc1C(=O)N/N=C/c1ccc(-c2cccc(C(=O)O)c2)o1	91.0	90.0	101.0	92.0	91.0	92.0
Cc1ccc(-c2csc3nc(C)n(N)c(=O)c23)cc1	96.0	95.0	95.0	94.0	96.0	96.0
COc1ccc(C(CC(=O)O)NC(=O)c2cc3cc(Br)ccc3oc2=O)cc1OC (stereo unspecified)	76.0*	76.0*	83.0	80.0	77.0*	83.0
COc1cc2nc(CN3CCC(C(O)(c4ccccc4)c4ccccc4)CC3)[nH]c(=O)c2cc1OC	96.0	96.0	96.0	99.0	96.0	95.0
COc1ccc([N+](=O)[O-])cc1NC(=O)c1cn(-c2ccc(Cl)cc2)c(=O)c2ccccc12	99.0	98.0	98.0	104.0	99.0	98.0
COc1ccccc1C(=O)Nc1nc(-c2ccc3c(c2)OCCO3)cs1	78.0*	81.0	94.0	78.0*	78.0*	87.0
Cc1ccc(NC(=O)C2CCCN(C(=O)c3ccc(Cl)cc3)C2)cc1S(=O)(=O)N1CCOCC1 (stereo unspecified)	97.0	94.0	99.0	100.0	95.0	97.0
COc1cc(/C=C(/C#N)c2nc3ccccc3[nH]2)ccc1OCc1ccc(C(=O)O)o1	87.0	77.0*	94.0	85.0	78.0*	78.0*
Cc1ccc(-c2csc(NC(=O)CSc3nc4ccccc4c(=O)n3CCCN(C)C)n2)cc1	97.0	95.0	93.0	98.0	95.0	97.0
Cc1ccc(-c2csc3nc4c5ccccc5c(NCCCN5CCOCC5)nn4c(=O)c23)cc1	82.0	59.0*	95.0	60.0*	57.0*	60.0*
CSc1ccccc1C(=O)N1CCN(c2ncccn2)CC1	97.0	96.0	93.0	97.0	101.0	94.0
CCCc1cc(N2CCN(C(=O)c3ccco3)CC2)n2c(nc3ccccc32)c1C#N	85.0	79.0*	84.0	84.0	87.0	81.0
Cc1ccc(/C=C2\SC(=S)N(C(Cc3ccccc3)C(=O)O)C2=O)cc1 (stereo unspecified)	80.0	79.0*	92.0	83.0	82.0	85.0
c1ccc(CSc2ccc(-c3cccnc3)nn2)cc1	97.0	97.0	98.0	98.0	101.0	93.0
NC(=O)NOCc1ncc(C(F)(F)F)cc1Cl	104.0	113.0	105.0	120.0*[activator]	117.0	111.0
CC(C)CCN1CCN(Cc2cnc(N3CCCC3)s2)CC1CCO (stereo unspecified)	96.0	96.0	98.0	104.0	99.0	99.0
Cc1cc(/C=C(\C#N)C(=O)NCc2ccco2)c(C)n1-c1ccc(C(=O)O)cc1	95.0	97.0	109.0	100.0	93.0	96.0
Cc1ccc(-c2csc3nc4c5ccccc5c(NCCCN(C)C)nn4c(=O)c23)cc1	89.0	77.0*	90.0	79.0*	72.0*	73.0*
COc1ccc2nc(/C(C#N)=C\c3ccc(C(=O)O)cc3)[nH]c2c1	85.0	86.0	96.0	77.0*	78.0*	86.0
Cc1nc2ncccn2c1-c1csc(Nc2ccccc2)n1	80.0	62.0*	83.0	60.0*	67.0*	59.0*
O=C(Nc1ccc(S(=O)(=O)N2CCCc3ccccc32)cc1)C1CCCO1 (stereo unspecified)	102.0	111.0	103.0	120.0*[activator]	117.0	110.0
COc1cc(/C=N/NC(=O)c2cc3ccccc3cc2O)ccc1OCCN1CCCCC1	76.0*	86.0	88.0	97.0	97.0	85.0
Nc1nonc1C(=O)NCCN=Cc1ccccc1O	101.0	103.0	99.0	105.0	106.0	104.0
CC/C(O)=C(/C#N)c1nnc2n1CCCCC2	100.0	102.0	102.0	104.0	103.0	101.0
O=C1Nc2cc(Cl)c(Cl)cc2N(O)N1c1ccc(Cl)c(Cl)c1	88.0	92.0	93.0	87.0	89.0	93.0
SMILES	Rac1 mut GTP	Rab2 wt GTP	Rab7 wt GTP bind	Rac1 wt modul	Cdc42 wt	HRas wt GTP bind
COCCOC(=O)c1c(C)oc2ccc(OC(=O)c3ccc4c(c3)OCO4)cc12	73.0*	76.0*	79.0*	75.0*	77.0*	83.0
Clc1ccc(Cn2ncc3c(N4CCOCC4)ncnc32)cc1	98.0	59.0*	99.0	102.0	95.0	97.0
CSc1nc2ccc(NS(=O)(=O)c3c(Cl)cccc3Cl)cc2s1	79.0*	78.0*	84.0	79.0*	81.0	83.0
N#Cc1c2nc3ccccc3nc2n2cc(NC(=O)c3ccc(F)cc3)ccc12	88.0	77.0*	89.0	79.0*	91.0	81.0
COCCn1c(-c2ccc(-c3ccc([N+](=O)[O-])cc3Br)o2)nc2c1c(=O)[nH]c(=O)n2CC(C)C	92.0	91.0	97.0	92.0	91.0	90.0
Cc1c(C(O)CN2CCN(Cc3ccc4c(c3)OCO4)CC2)c2ccccc2n1C (stereo unspecified)	99.0	99.0	99.0	103.0	100.0	100.0
CNC(=S)Nc1cccc(S(=O)(=O)NC2=NCCC2)c1	97.0	103.0	104.0	102.0	101.0	99.0
CCOC(=O)C1(CC2CCCCO2)CCN(Cc2cc3ccccc3[nH]2)CC1 (stereo unspecified)	101.0	102.0	101.0	105.0	103.0	102.0
CCOC(=O)COc1ccc(Br)cc1/C=C/c1[nH]c(=O)[nH]c(=O)c1[N+](=O)[O-]	88.0	92.0	100.0	83.0	83.0	89.0
Cc1nc2ncccn2c1-c1csc(Nc2ccc(N(C)C)cc2)n1	92.0	93.0	107.0	90.0	92.0	92.0
CSc1ccccc1NC(=O)c1cc2ncc(Br)cn2n1	94.0	100.0	103.0	97.0	96.0	97.0
COC(=O)c1cccc(NC(=O)c2nn(C)c(=O)c3ccccc23)c1	81.0	79.0*	92.0	72.0*	73.0*	77.0*
COc1ccc(-n2c(C)cc(C(=O)Cn3nc(C(=O)O)c4ccccc4c3=O)c2C)cc1	84.0	81.0	89.0	83.0	83.0	88.0
S=C(NCc1ccccc1)N1CCn2cccc2C1c1cccnc1 (stereo unspecified)	95.0	96.0	97.0	97.0	98.0	98.0
CCN1/C(=C\C=C2\C(=O)N(c3ccccc3)C(=S)N2C)Sc2ccccc21	85.0	87.0	83.0	83.0	83.0	78.0*
CCOC(=O)CNC(=S)n1ncnc1N	93.0	95.0	89.0	96.0	95.0	95.0
COc1ccc(OC)c(S(=O)(=O)Nc2ccc(O)c(Sc3ncn[nH]3)c2)c1	36.0*	35.0*	21.0*	31.0*	36.0*	39.0*
CC1=NCCN1S(=O)(=O)c1ccccc1[N+](=O)[O-]	102.0	104.0	108.0	108.0	103.0	102.0
COc1ccc(C(=O)Nc2cc(Cl)ccc2OC(=O)c2ccc(OC)cc2)cc1	96.0	96.0	97.0	96.0	96.0	98.0

Source: PubChem BioAssay
